In PubChem BioAssay (NCI):
The panel holds about 83,000 compounds, 20% with a hit somewhere; the sample as a whole holds those more often.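 Percent growth is the endpoint: 0 to 100 indicates growth inhibition (40 means 60% inhibition), 0 means no net growth, and negative values indicate cell death.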 Unmarked numbers belong to inactive results. Active and inactive are the calls of the source. The calls were made as follows: active = growth percent below 10; inactive = the rest.

Key:
Experiment in all cases: NCI-60 one-dose screen, 48 h (100 = growth as untreated, 0 = no growth, -100 = all killed)
Conditions in all cases: 10 µM
DU-145 prostate = test system: DU-145 prostate
K-562 leukemia = test system: K-562 leukemia
MALME-3M melanoma = test system: MALME-3M melanoma
MDA-MB-231 breast = test system: MDA-MB-231 breast
RXF 393 renal = test system: RXF 393 renal
SF-268 CNS = test system: SF-268 CNS
SF-295 CNS = test system: SF-295 CNS
SF-539 CNS = test system: SF-539 CNS
UACC-257 melanoma = test system: UACC-257 melanoma
M14 melanoma = test system: M14 melanoma

SMILES	growth (DU-145 prostate)	growth (K-562 leukemia)	growth (MALME-3M melanoma)	growth (MDA-MB-231 breast)	growth (RXF 393 renal)	growth (SF-268 CNS)	growth (SF-295 CNS)	growth (SF-539 CNS)	growth (UACC-257 melanoma)	growth (M14 melanoma)
O=C(Nc1cccc(F)c1)Nc1cccc(Cl)c1	65.8%	10.9%	84.6%	80.7%	104%	80.4%	92.7%	105%	87.7%	100%
Cc1ncc([N+](=O)[O-])n1CCOc1ccc(C(=O)/C=C/c2ccc(C(F)(F)F)cc2)cc1	56.4%	14%	81.8%	82.9%	64.1%	77.4%	73.8%	57.5%	82.9%	79.7%
CCC1(C)OC(=O)NC1=O (stereo not given)	111%	91.7%	106%	109%	121%	103%	103%	99.1%	90.9%	97.2%
COc1ccc(S(=O)(=O)Nc2cc(/C=C\c3cc(OC)c(OC)c(OC)c3)ccc2OC)cc1	-12.8% (active)	11.1%	50%	7.83% (active)	16.4%	9.24% (active)	13%	-13% (active)	47.7%	8.41% (active)
O=c1oc2cc(OS(=O)(=O)C3CC3)ccc2c2c1CCCCCC2	91.4%	51.2%	95.3%	78.3%	88.3%	94.4%	75.3%	82.2%	92.8%	81.4%
COC(=O)[C@]12CC[C@@H](C)[C@H](C)[C@@H]1C1=CC[C@@H]3[C@@]4(C)CC(=O)[C@H](O)[C@@](C)(CO)[C@@H]4C(=O)C[C@@]3(C)[C@]1(C)CC2	-44.4% (active)	-69.5% (active)	-35.2% (active)	-34.2% (active)	-41.4% (active)	4.33% (active)	-0.778% (active)	16.5%	7.73% (active)	10.1%
O=S(=O)(NC1c2ccccc2Oc2ccccc21)c1cc(Cl)ccc1Cl	113%	89.8%	102%	97.4%	93.1%	99.1%	101%	98.2%	102%	98.9%
O=C(CCCC(=O)N/N=C/c1cc(Cl)ccc1O)N/N=C\c1cc(Cl)ccc1O	42.9%	13.9%	31.2%	37.5%	39.2%	26.4%	-5.9% (active)	14.1%	-1.55% (active)	12.9%
COc1ccc(CCc2nc3cc(-c4c(C)noc4C)ccc3n2CCN2CCOCC2)cc1	80.1%	13.7%	-37.4% (active)	81.7%	70.1%	50.4%	-35% (active)	90.4%	12.9%	20.6%
COc1cccc(C(=O)NNc2nc(N3CCOCC3)nc(N3CCN(C(c4ccccc4)c4ccccc4)CC3)n2)c1	87.2%	63.5%	91.7%	86.3%	69.4%	71.5%	87.3%	93.6%	90.9%	114%
Cc1ccc(/C=C2\CN(Cc3cn(CCNc4ccnc5cc(Cl)ccc45)nn3)C/C(=C\c3ccc(C)cc3)C2=O)cc1	-98.5% (active)	-14.7% (active)	-14.9% (active)	-27.6% (active)	-89% (active)	-70.7% (active)	-58.8% (active)	-51.9% (active)	-41.1% (active)	-41.7% (active)
Cn1c([N+](=O)[O-])cnc1C=C1C(=O)c2ccccc2C1=O	46.5%	15.8%	42.5%	45.6%	4.59% (active)	17.7%	110%	17.7%	37.4%	19.3%
CNC(=O)c1cc(Oc2ccc(NC(=O)Nc3ccc(Cl)c(C(C)(C)C)c3)c(F)c2)ccn1	60.8%	19%	0.423% (active)	48.4%	90%	59.1%	24.5%	46.6%	20.7%	22.4%
O=C(O)CCCN1C(=O)NC2(C1=O)c1ccccc1-c1ccccc12	105%	99%	97.3%	107%	101%	95.3%	95.2%	99.7%	91.2%	103%
Fc1ccc(-c2cc(C(Cl)Cl)no2)cc1	100%	128%	93.3%	95.1%	103%	100%	97.1%	106%	120%	89.3%
COc1cc(C2C(C#N)=C(c3c[nH]c4ccccc34)Nc3nc(N)[nH]c(=O)c32)cc(OC)c1OC (stereo not given)	86.5%	50.4%	71.1%	89.5%	73.2%	88.3%	97.6%	48.4%	99.1%	95.7%
Cc1ccc(-n2nnc3c(sc4ccccc43)c2=O)cc1	33.7%	80.3%	68.1%	40.9%	59.9%	39.8%	27.3%	57.2%	83%	83.1%
C[C@@H]1C(=O)N(C[C@H](Cc2ccccc2)NC(=O)OCc2ccccc2)[C@]1(Cc1ccccc1)C(=O)OCc1ccccc1	78.2%	26.1%	35.9%	58.8%	42.2%	52.2%	30%	64.6%	32.1%	40.7%
COc1ccc(-c2cn[nH]c2-c2cc(OC)c(OC)c(OC)c2)cc1	4.46% (active)	6.36% (active)	76.4%	8.75% (active)	14.8%	19.7%	6.26% (active)	-32% (active)	49.2%	3.85% (active)
COc1cc(-c2c(C#N)c(N)n3c(nc4ccccc43)c2C#N)cc(Br)c1OC	39.1%	54.6%	7.41% (active)	12.6%	-9.32% (active)	64%	66%	41.2%	54%	76%
